Assay results taken from PubChem BioAssay (NCATS).
Inconclusive results are not listed. Active and inactive are the calls of the source. Unless noted, calls follow the shape of the dose curve; as a rule, active = well fitted curve in the direction sought with a large enough effect; inconclusive = small, poorly fitted or top-dose-only effect, or another doubt; inactive = no such curve, though single readings can be large; an effect the other way counts as inactive or inconclusive.

What was measured:
[1] = biological target: Lysosomal acid glucosylceramidase (Homo sapiens) (UniProt P04062); assay: Glucocerebrosidase-p2 (AID 348; in the data active = potency below about 10 µM; also: potency is read from the fitted curve at half-maximal effect); settings: purified GBA, blue fluorogenic substrate, 40 min
Summary of the method: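 Compounds titrated from 0.6 nM upwards against 0.2 nM enzyme in pH 5.9 citric acid/KH2PO4, taurocholate, tween-20; blue fluorogenic substrate 80 uM, 40 min room temperature, stopped and read Ex 365/Em 440 for AC50.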

[2] = AP1 Signaling Pathway (AID 357; active = well fitted curve in either direction with a large enough effect, not every such curve was filed as active;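 also: ME-180 reporter cells stimulated with EGF at its EC50 level; % is scaled to controls: 0 for no effect and ±100 for the full control effect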); settings: ME-180 AP-1-bla reporter, EGF-induced, beta-lactamase ratio, 5 h; at 7.69 µM (top of the series) unless noted
Summary of the method: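 First, ME-180 AP-1-bla cells were cultured overnight at 37 °C in low-serum Opti-MEM. Next, titrated compounds with EC50 EGF were incubated 5 hours. Finally, CCF4 was added for 2.5 hours and the 460/530 nm ratio recorded.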

[3] = biological target: Cytochrome P450 1A2 (Homo sapiens) (UniProt P05177); assay: p450-cyp1a2 (AID 410; calls by dose curve; also: potency is read from the fitted curve at half-maximal effect)
Summary of the method: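 Luminescent readout of luciferin formed from Luciferin-ME by human CYP1A2; data normalized against complete inhibition by 57 uM furafylline. Enzyme 20nM, substrate 100uM at Km, 100mM KPO4 buffer, 60 min reaction at room temperature.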

[4] = Stat Signaling Pathway (AID 446; active = well fitted curve in either direction with a large enough effect, not every such curve was filed as active;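 also: ME-180 cervical cancer cells given 40 pM IL-6 alongside compound; SIE-controlled beta-lactamase reporter measured as 460/530 nm FRET emission ratio; % is scaled to controls: 0 for no effect and ±100 for the full control effect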); settings: ME-180 SIE beta-lactamase reporter, IL-6 stimulated, 5 h; at 7.69 µM (top of the series) unless noted
Summary of the method: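 ME-180 cells carrying a SIE-driven beta-lactamase reporter are stimulated with 40 pM IL-6 for 5 h at 37C in the presence of compound. The 460/530 nm FRET substrate ratio is read after 2.5 h at RT. Data are normalised to 300 pM IL-6 and to 125 nM JAK inhibitor controls.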

[5] = biological target: Glucocorticoid receptor (Homo sapiens) (UniProt P04150); assay: GR-EFC Redistribution (AID 451; calls by dose curve; also: potency is read from the fitted curve at half-maximal effect); settings: CHO-K1 GR-EFC translocation, beta-gal luminescence, 2 h
Summary of the method: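 CHO-K1 cells expressing nuclear EA and GR-ED fragments of b-gal; compounds titrated up to 46 uM final, 2 h at 37 C. GR nuclear translocation read as complemented b-gal luminescence after 1 h RT detection.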

[6] = biological target: Mitogen-activated protein kinase 10 (Mus musculus) (UniProt Q61831); assay: JNK3 AlphaScreen Assay (AID 530; active = well fitted curve in either direction with a large enough effect, not every such curve was filed as active;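 also: kinase came from lysate of stimulated human HepG2 cells; signal reports phosphorylation of biotinylated GST-cJun 1-79 at Ser73 with 10 µM ATP; % is scaled to controls: 0 for no effect and ±100 for the full control effect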)
Summary of the method: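 Pre-activated (IL-1β/TNFα) JNK3 in HepG2 lysates phosphorylates biotin-GST-cJun(1-79), 10 uM ATP; anti-phospho-cJun(Ser73) AlphaScreen read at room temperature, pH 7.6 Tris buffer. Compounds pre-incubated 15 min as titrations.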

[7] = biological target: 3',5'-cyclic-AMP phosphodiesterase 4B (Homo sapiens) (UniProt Q07343); assay: qHTS Assay for Inhibitors of PDE-IV (AID 607; active = well fitted activation curve with a large enough effect in the main read-out, with a control signal flat, not every such curve was filed as active; also: % of control where 0% means no effect)
Summary of the method: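 HEK293 ACTOne cells with CNG channel (1000/well), endogenous PDE4; membrane potential dye, compounds up to 22.9 uM final. Fluorescence Ex 535/Em 590; RO 20-1724 (100 uM final) as reference.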

[8] = biological target: Cytochrome P450 3A4 (Homo sapiens) (UniProt P08684); assay: qHTS Assay for Inhibitors and Substrates of Cytochrome P450 3A4 (AID 884); also: potency is read from the fitted curve at half-maximal effect; nearly all actives have a fitted effect of over 50% in size
Summary of the method: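 20 nM human CYP3A4 with 25 uM Luciferin-PPXE (at KM) in 200 mM KPO4, preincubated 10 min with compound; NADPH regeneration started a 60 min RT reaction. Luciferin detected by luminescence, normalized to 57 uM ketoconazole as full inhibition.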

[9] = biological target: Cytochrome P450 3A4 (Homo sapiens) (UniProt P08684); assay: qHTS Assay for Activators of Cytochrome P450 3A4 (AID 885); also: nearly all actives have a fitted effect of over 65% in size
Summary of the method: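 Human CYP3A4 (20 nM) with Luciferin-PPXE at 25 uM (its KM) in 200 mM KPO4; 10 min compound preincubation, then NADPH regeneration and 60 min reaction at RT. Luciferin read by luminescence; normalized to 57 uM ketoconazole full inhibition.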

[10] = Counterscreen qHTS for small molecule stabilizers of the endoplasmic reticulum resident proteome: GLuc-NoTag assay (AID 1508627);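 also: SH-SY5Y cells given compound then 100 nM thapsigargin to empty ER calcium; 0% = thapsigargin alone and -100% = DMSO vehicle control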
Summary of the method: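 SH-SY5Y cells stably expressing constitutively secreted GLuc without SERCaMP tag, exposed to compound for 19 hr, then to 100 nM thapsigargin for 4 hr at 37C. Medium luciferase was read by coelenterazine luminescence without lysis.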

[11] = Confirmatory qHTS for small molecule stabilizers of the endoplasmic reticulum resident proteome: Secreted ER Calcium Modulated Protein (SERCaMP) assay (AID 1508628); also: nearly all actives have a fitted effect of over 40% in size; also: potency is read from the fitted curve at half-maximal effect
Summary of the method: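 SH-SY5Y cells stably expressing GLuc-SERCaMP, treated 16 h with compound (primary 1.53, 7.67, 38.3 uM; confirmation 11 concentrations, up to 76.6 uM), then 100 nM thapsigargin for 4 h. Secreted Gaussia luciferase in medium read by coelenterazine luminescence.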

[12] = NFAT Signaling Pathway (AID 444; active = well fitted curve in either direction with a large enough effect, not every such curve was filed as active;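 also: carbachol stimulus at about its EC50 of 1 µM final; % is scaled to controls: 0 for no effect and ±100 for the full control effect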); settings: Jurkat NFAT-bla M1, carbachol, beta-lactamase ratio, 5 h; at 7.69 µM (top of the series) unless noted
Summary of the method: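 Jurkat cells with NFAT-driven β-lactamase reporter and co-expressed M1 receptor, stimulated with carbachol (final 1 uM, ~EC50), compound titration, 5 h at 37 °C. CCF4 loaded 1 h at RT; 460/530 nm ratio gave %activity and AC50.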

[13] = biological target: Glucocorticoid receptor (Homo sapiens) (UniProt P04150); assay: GR-GFP Redistribution (AID 450;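 active = compounds whose dose series gives a full or clear partial fitted curve of increased nuclear translocation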; also: potency is read from the fitted curve at half-maximal effect); settings: U2OS GR-GFP nuclear translocation, laser cytometry, 2 h
[14] = qHTS Assay for Lipid Storage Modulators (AID 1519; calls by dose curve); settings: Drosophila S3 cells, BODIPY lipid droplet/cell ratio, laser cytometry, cells loaded with oleic acid
Summary of the method: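 Cells seeded at 5,000 per well were treated with compounds over a concentration series and loaded with oleic acid (400 uM, as added). Lipid droplet fluorescence (488 nm excitation, 500-530 nm channel) was read by laser-scanning cytometry and normalized to 20 uM Triacsin C.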

[15] = biological target: Dual specificity protein kinase CLK4 (Homo sapiens) (UniProt Q9HAZ1); assay: qHTS Assay for Inhibitors of CDC-like Kinase 4 (Kinase-Glo Assay) (AID 1770); also: % is scaled to controls: 0 for no effect and ±100 for the full control effect; nearly all actives have a fitted effect of over 65% in size
Summary of the method: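 Recombinant human Clk4 (25 nM) phosphorylated RS repeat peptide (100 uM) with 1 uM ATP in Tris pH 7.5/MgCl2/EGTA/DTT/Triton buffer for 4.5 h at room temperature. Residual ATP was quantified by Kinase-Glo luciferase luminescence.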

[16] = biological target: Dual specificity protein kinase CLK4 (Homo sapiens) (UniProt Q9HAZ1); assay: qHTS Assay for Inhibitors of CDC-like Kinase 4 (ADP-Glo Assay) (AID 1771); also: % is scaled to controls: 0 for no effect and ±100 for the full control effect; nearly all actives have a fitted effect of over 70% in size
Summary of the method: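 Luminescence from ADP-Glo reports ADP produced by 25 nM Clk4 acting on 100 uM RS repeat peptide with 1 uM ATP over 1 hr at room temperature; residual ATP is depleted before ADP is converted to ATP for detection.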

[17] = biological target: Dual specificity protein kinase CLK4 (Homo sapiens) (UniProt Q9HAZ1); assay: qHTS Assay for Inhibitors of CDC-like Kinase 4 (ADP-FP Assay) (AID 1795); also: % is scaled to controls: 0 for no effect and ±100 for the full control effect; nearly all actives have a fitted effect of over 60% in size
Summary of the method: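 Recombinant human Clk4 (6.25 nM) phosphorylated RS repeat peptide (100 uM) with 1 uM ATP in Tris pH 7.5/MgCl2/EGTA/DTT/Triton buffer for one hour. ADP was quantified by Transcreener competitive fluorescence polarization against an ADP calibration curve.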

[18] = biological target: Ubiquitin carboxyl-terminal hydrolase 1 (Homo sapiens) (UniProt O94782); assay: Inhibitors of USP1/UAF1: Pilot qHTS (AID 504865);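 also: rhodamine fluorescence freed from ubiquitin-rhodamine substrate followed over time; top concentration of the series differs between compounds; % is scaled to controls: 0 for no effect and ±100 for the full control effect; nearly all actives have a fitted effect of over 35% in size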
Summary of the method: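 USP1/UAF1 complex (1nM) preincubated with compound 15 min at room temperature, then Ub-Rho substrate (150nM final) added. Fluorescence read kinetically at 480/540 nm, 6 reads every 60 seconds. Buffer: 50mM HEPES pH 7.8, 0.5mM EDTA, 0.1 mg/ml BSA, 1mM TCEP, 0.01% Tween-20.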

[19] = Cell Viability qHTS for small molecule stabilizers of the endoplasmic reticulum resident proteome (AID 1508629); settings: cell viability counter-screen, 100 nM thapsigargin for final 4 h

Glucocorticoid receptor (Homo sapiens), sequence (P04150 whole entry, looked up, the tested form may be a part): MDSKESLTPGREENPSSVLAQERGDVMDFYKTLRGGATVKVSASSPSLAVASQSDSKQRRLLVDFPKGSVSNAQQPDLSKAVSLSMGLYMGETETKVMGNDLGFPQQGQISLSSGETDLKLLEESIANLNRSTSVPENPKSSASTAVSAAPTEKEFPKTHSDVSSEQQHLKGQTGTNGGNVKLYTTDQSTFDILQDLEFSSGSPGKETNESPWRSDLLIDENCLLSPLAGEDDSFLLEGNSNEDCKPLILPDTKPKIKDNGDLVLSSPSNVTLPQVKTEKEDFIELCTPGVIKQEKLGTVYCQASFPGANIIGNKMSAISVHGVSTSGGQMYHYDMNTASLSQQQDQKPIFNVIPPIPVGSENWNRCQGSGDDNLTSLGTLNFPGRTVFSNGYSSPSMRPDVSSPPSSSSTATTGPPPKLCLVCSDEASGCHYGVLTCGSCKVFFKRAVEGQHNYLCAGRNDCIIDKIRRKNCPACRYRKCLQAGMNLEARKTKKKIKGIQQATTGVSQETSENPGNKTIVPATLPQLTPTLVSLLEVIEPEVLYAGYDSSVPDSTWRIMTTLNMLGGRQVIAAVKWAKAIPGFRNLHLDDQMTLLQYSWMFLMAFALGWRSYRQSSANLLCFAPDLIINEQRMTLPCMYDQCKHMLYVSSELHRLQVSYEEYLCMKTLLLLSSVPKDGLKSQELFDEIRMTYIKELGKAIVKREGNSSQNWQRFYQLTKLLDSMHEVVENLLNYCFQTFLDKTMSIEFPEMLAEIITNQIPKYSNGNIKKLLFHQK
Dual specificity protein kinase CLK4 (Homo sapiens), sequence (Q9HAZ1 whole entry, looked up): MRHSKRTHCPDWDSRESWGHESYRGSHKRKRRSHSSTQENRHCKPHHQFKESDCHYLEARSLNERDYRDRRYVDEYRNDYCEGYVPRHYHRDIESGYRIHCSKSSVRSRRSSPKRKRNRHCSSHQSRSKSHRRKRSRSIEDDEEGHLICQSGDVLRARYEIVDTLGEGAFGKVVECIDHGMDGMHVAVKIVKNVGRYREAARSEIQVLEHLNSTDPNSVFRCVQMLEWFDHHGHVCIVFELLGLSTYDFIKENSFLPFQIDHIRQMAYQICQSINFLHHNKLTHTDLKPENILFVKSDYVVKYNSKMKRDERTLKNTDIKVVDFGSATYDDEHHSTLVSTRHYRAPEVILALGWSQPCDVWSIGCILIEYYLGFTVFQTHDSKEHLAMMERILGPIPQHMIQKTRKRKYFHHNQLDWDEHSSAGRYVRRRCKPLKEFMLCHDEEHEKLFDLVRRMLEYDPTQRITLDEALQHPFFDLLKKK
Cytochrome P450 3A4 (Homo sapiens), sequence (P08684 whole entry, looked up): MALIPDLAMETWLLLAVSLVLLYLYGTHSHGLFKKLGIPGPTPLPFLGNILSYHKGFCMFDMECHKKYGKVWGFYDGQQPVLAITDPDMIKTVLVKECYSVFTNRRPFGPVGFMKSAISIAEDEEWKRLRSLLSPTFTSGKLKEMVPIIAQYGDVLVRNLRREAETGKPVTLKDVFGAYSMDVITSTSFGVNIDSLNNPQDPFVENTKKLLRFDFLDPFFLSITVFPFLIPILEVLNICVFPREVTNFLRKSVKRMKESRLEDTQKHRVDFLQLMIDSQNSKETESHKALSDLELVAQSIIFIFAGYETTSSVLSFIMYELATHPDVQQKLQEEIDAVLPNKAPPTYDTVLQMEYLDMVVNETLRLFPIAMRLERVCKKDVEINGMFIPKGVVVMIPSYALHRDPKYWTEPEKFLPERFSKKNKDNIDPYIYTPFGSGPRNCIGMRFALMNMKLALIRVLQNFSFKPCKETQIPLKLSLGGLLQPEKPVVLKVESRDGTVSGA
Lysosomal acid glucosylceramidase (Homo sapiens), sequence (P04062 whole entry, looked up): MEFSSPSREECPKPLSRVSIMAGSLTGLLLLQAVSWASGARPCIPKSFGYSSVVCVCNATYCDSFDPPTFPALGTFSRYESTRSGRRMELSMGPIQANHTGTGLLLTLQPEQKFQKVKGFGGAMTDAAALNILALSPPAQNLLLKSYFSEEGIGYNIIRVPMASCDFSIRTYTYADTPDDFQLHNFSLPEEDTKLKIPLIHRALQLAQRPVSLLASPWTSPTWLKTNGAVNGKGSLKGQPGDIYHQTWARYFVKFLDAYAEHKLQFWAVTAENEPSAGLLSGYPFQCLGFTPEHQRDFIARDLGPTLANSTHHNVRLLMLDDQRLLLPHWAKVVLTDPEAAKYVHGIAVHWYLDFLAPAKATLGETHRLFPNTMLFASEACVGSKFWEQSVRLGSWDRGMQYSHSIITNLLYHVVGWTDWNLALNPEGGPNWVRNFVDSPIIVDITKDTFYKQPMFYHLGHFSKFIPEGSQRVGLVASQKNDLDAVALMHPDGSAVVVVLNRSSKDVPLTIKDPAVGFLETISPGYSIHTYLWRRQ
3',5'-cyclic-AMP phosphodiesterase 4B (Homo sapiens), sequence (Q07343 whole entry, looked up): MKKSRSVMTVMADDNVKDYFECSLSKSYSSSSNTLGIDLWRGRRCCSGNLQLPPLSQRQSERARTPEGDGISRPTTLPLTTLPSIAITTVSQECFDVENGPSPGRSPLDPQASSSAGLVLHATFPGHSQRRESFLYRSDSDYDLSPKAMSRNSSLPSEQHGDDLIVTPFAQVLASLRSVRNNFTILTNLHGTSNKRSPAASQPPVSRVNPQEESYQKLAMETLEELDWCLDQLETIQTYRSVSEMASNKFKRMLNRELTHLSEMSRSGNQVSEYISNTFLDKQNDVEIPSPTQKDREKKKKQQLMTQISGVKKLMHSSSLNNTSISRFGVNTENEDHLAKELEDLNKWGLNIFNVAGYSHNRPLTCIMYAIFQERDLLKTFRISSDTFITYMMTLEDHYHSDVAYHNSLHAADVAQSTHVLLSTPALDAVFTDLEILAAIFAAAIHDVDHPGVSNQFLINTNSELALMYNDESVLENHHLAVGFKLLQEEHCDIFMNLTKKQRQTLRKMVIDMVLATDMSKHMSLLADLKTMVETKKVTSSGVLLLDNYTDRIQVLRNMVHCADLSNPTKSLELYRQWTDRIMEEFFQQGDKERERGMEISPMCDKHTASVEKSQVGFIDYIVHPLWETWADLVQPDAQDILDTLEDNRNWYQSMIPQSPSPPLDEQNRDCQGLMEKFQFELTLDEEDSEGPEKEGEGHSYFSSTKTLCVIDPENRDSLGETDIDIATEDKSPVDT
Ubiquitin carboxyl-terminal hydrolase 1 (Homo sapiens), sequence (O94782 whole entry, looked up): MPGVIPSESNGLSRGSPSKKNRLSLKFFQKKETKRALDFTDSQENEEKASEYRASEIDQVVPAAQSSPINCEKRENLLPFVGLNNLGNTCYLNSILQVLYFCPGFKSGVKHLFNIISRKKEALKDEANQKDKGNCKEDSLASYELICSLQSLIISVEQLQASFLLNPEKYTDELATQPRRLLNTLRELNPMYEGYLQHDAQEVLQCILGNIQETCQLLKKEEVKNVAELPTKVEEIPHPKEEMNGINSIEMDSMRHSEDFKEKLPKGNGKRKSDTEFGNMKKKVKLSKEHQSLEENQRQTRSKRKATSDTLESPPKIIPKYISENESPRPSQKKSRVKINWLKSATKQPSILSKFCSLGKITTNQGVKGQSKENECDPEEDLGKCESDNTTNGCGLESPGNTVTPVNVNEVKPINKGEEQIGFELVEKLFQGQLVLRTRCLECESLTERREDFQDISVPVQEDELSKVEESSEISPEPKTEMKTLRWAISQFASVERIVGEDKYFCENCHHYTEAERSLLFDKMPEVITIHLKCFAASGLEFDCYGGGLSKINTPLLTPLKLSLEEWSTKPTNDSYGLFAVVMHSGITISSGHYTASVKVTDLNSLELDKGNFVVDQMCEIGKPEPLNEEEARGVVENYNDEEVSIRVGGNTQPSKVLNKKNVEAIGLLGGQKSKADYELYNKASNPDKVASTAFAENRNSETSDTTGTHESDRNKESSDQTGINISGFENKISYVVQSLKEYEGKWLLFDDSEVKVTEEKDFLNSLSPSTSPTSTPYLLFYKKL
Cytochrome P450 1A2 (Homo sapiens), sequence (P05177 whole entry, looked up): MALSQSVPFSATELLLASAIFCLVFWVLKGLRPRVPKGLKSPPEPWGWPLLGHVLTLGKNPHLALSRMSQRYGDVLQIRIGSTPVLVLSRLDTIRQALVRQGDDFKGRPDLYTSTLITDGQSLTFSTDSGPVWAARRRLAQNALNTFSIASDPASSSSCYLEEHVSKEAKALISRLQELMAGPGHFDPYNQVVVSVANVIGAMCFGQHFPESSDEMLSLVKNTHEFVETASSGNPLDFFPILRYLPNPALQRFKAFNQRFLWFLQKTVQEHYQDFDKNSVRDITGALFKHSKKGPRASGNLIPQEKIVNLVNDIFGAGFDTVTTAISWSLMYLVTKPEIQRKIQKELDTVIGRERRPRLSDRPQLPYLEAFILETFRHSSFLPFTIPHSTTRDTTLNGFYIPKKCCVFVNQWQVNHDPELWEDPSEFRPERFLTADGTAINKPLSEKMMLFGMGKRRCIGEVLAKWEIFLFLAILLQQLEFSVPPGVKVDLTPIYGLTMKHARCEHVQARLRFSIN

O=C(c1ccco1)N1CCC[C@@]2(CCN(c3ccncc3)C2)C1
inactive: Potency [1] > 11.4 µM | activity change, negative = inhibition [2] 0.424% | activity, negative = inhibition [4] 1.83% | Potency [5] > 46 µM | outcome [6] | Potency [7] | Potency [9] | Potency [10]
active: Potency [3] 12.6 µM | Potency [8] 1.26 µM | Potency [11] 28.2 µM

O=c1c(-c2ccc(Cl)cc2)nc2cnc(Oc3ccccc3)nc2n1C1CC1
active: Potency [11] 35.5 µM
inactive: Potency [1] > 11.4 µM | activity change, negative = inhibition [2] -21% | activity change, negative = inhibition [12] -2.33% | activity, negative = inhibition [4] -4.95% | Potency [13] > 9.22 µM | Potency [5] > 46 µM | outcome [6] | Potency [7] | Potency [10]

O=c1cnc2cnc(N3CCNCC3)nc2n1Cc1cccs1
active: Potency [11] 31.6 µM
inactive: activity change, negative = inhibition [2] -4.82% | activity, negative = inhibition [4] 0.322% | Potency [13] > 9.22 µM | Potency [5] > 46 µM | outcome [6] | Potency [7] | Potency [9] | Potency [10]

O=c1c(CCc2ccccc2)nc2cnc(N3CCNCC3)nc2n1C1CC1
18.1%: max response ([14]; measured here: lipid channel max response)
inactive: Potency [1] > 11.4 µM | activity change, negative = inhibition [2] -9.21% | activity change, negative = inhibition [12] -7.73% | activity, negative = inhibition [4] -12.8% | Potency [13] > 9.22 µM | Potency [5] > 46 µM | outcome [6] | Potency [9] | activity change, negative = inhibition ([14]; at 57.5 µM (top of the series)) 2.72% | Potency [15] | Potency [16] | Potency [17] | Potency [18] | Potency [10]
16.7%: max response ([14]; measured here: cell count channel max response)

COc1cccc(CN2CCN(C(=O)c3ccc(-c4ccccc4)cc3)CC2)c1OC
inactive: Potency [10] | max response [19] 10.7%

Cc1ccc(-n2c(C)cc(/C=N/NC(=O)c3ccncc3)c2C)cc1C
inactive: Potency [11] | max response [19] 2.93%

COCCn1c(=O)c(-c2ccc(F)cc2)nc2cnc(OCc3ccccc3)nc21
inactive: Potency [1] > 11.4 µM | activity change, negative = inhibition [2] -23.2% | activity change, negative = inhibition [12] -6.09% | Potency [13] > 9.22 µM | Potency [5] > 46 µM | outcome [6] | Potency [7] | Potency [9] | Potency [10]
